# Data from PubChem BioAssay (NCATS).
# Several values for one entry are separate records, joined by “and”; a condition that tells them apart may be missing. Equal values may be shown once. Inconclusive results are not listed. Where a call stands in place of a potency, no number is given. Unmarked numbers belong to inactive results. Activity calls are given as the source filed them. The call rests on the fitted dose curve; in most records, active means well fitted curve in the direction sought with a large enough effect; inconclusive means small, poorly fitted or top-dose-only effect, or another doubt; inactive means no such curve, though single readings can be large; an effect the other way counts as inactive or inconclusive.
# What was measured:
# CRL-7250 = normal cell line; experiment: Cytotoxic Profiling of Annotated Libraries Using Quantitative High-Throughput Screening (AID 1296008); conditions: Five cell lines viability, CellTiter-Glo ATP luminescence, 48-72 h; max response: active compounds read low; further: nearly all actives have a fitted effect of over 60% in size; further: potency means the concentration at half of the fitted maximal effect
# Method in brief: (§1)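 Cells exposed to compounds for 48 or 72 hr at 37 degrees Celsius. Viability read as ATP-coupled luminescence with CellTiter-Glo after 10 min at room temperature.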
# HaCat [1] = experiment: as above; conditions: Five cell lines viability, CellTiter-Glo ATP luminescence, 48-72 h; max response: active compounds read low
# Method in brief: as §1
# UISO = experiment: qHTS assay to identify novel small-molecules to repurpose for Merkel cell carcinoma treatment (AID 1296009); conditions: MCC and control cell lines, CellTiter-Glo viability, 72 h; series mostly up to 46 µM; further: nearly all actives have a fitted effect of over 60% in size; further: potency means the concentration at half of the fitted maximal effect
# Method in brief: (§2)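 Dose-response viability screen; 72 hr exposure at 37 degree celsius; CellTiter-Glo added, 10 min room temperature, luminescence read; RLUs scaled between no-cell and DMSO wells.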
# WaGa = experiment: as above; conditions: MCC and control cell lines, CellTiter-Glo viability, 72 h; series mostly up to 46 µM
# Method in brief: as §2
# C33A = experiment: Primary qHTS to identify gynecologic anti-cancer compounds using libraries of approved drugs and bioactive compounds (AID 1345084); conditions: Gynecologic cancer cell panel viability, ATPlite luminescence, 48 h; series mostly up to 57.5 µM; further: nearly all actives have a fitted effect of over 55% in size
# Method in brief: (§3)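 Cell viability after 48 h drug treatment, ATPlite luminescence readout; five doses.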
# CASKI = experiment: as above; conditions: Gynecologic cancer cell panel viability, ATPlite luminescence, 48 h; series mostly up to 57.5 µM
# Method in brief: as §3
# HeLa = experiment: as above; conditions: Gynecologic cancer cell panel viability, ATPlite luminescence, 48 h; series mostly up to 57.5 µM
# Method in brief: as §3
# Hek293T = experiment: as above; conditions: Gynecologic cancer cell panel viability, ATPlite luminescence, 48 h, control line for the selectivity index; series mostly up to 57.5 µM
# Method in brief: as §3
# KB-3-1 = experiment: Cytotoxic Profiling of Annotated Libraries Using Quantitative High-Throughput Screening (AID 1296008); conditions: Five cell lines viability, CellTiter-Glo ATP luminescence, 48-72 h; max response: active compounds read low; further: nearly all actives have a fitted effect of over 60% in size; further: potency means the concentration at half of the fitted maximal effect
# Method in brief: as §1
# NIH3T3 [2] = experiment: as above; conditions: Five cell lines viability, CellTiter-Glo ATP luminescence, 48-72 h; max response: active compounds read low
# Method in brief: as §1
# MCC-13 = experiment: qHTS assay to identify novel small-molecules to repurpose for Merkel cell carcinoma treatment (AID 1296009); conditions: MCC and control cell lines, CellTiter-Glo viability, 72 h; series mostly up to 46 µM; further: nearly all actives have a fitted effect of over 60% in size; further: potency means the concentration at half of the fitted maximal effect
# Method in brief: as §2
# MCC-26 = experiment: as above; conditions: MCC and control cell lines, CellTiter-Glo viability, 72 h; series mostly up to 46 µM
# Method in brief: as §2
# MKL-1 = experiment: as above; conditions: MCC and control cell lines, CellTiter-Glo viability, 72 h; series mostly up to 46 µM
# Method in brief: as §2
# MKL-2 = experiment: as above; conditions: MCC and control cell lines, CellTiter-Glo viability, 72 h; series mostly up to 46 µM
# Method in brief: as §2
# NIH3T3 [3] = experiment: as above; conditions: MCC and control cell lines, CellTiter-Glo viability, 72 h; series mostly up to 44.8 µM
# Method in brief: as §2
# CAOV3 = experiment: Primary qHTS to identify gynecologic anti-cancer compounds using libraries of approved drugs and bioactive compounds (AID 1345084); conditions: Gynecologic cancer cell panel viability, ATPlite luminescence, 48 h; series mostly up to 57.5 µM; further: nearly all actives have a fitted effect of over 55% in size
# Method in brief: as §3
# Es-2 = experiment: as above; conditions: Gynecologic cancer cell panel viability, ATPlite luminescence, 48 h; series mostly up to 57.5 µM
# Method in brief: as §3
# HEK293 = experiment: Cytotoxic Profiling of Annotated Libraries Using Quantitative High-Throughput Screening (AID 1296008); conditions: Five cell lines viability, CellTiter-Glo ATP luminescence, 48-72 h; max response: active compounds read low; further: nearly all actives have a fitted effect of over 60% in size; further: potency means the concentration at half of the fitted maximal effect
# Method in brief: as §1
# HACAT [4] = experiment: qHTS assay to identify novel small-molecules to repurpose for Merkel cell carcinoma treatment (AID 1296009); conditions: MCC and control cell lines, CellTiter-Glo viability, 72 h; at 44.8 µM (top of the series) unless noted; further: nearly all actives have a fitted effect of over 60% in size; further: potency means the concentration at half of the fitted maximal effect
# Method in brief: as §2
smiles,measurement,setting,value
Cc1csc(-c2nnc(Nc3ccc(Oc4ncccc4-c4ccnc(N)n4)cc3)c3ccccc23)c1,max response,CRL-7250,-3.89% and -3.06%
same,Potency,HaCat [1],0.148 µM (active)
same,Potency,UISO,inactive
same,Potency,WaGa,0.0118 µM (active)
same,Potency,C33A,inactive
same,Potency,CASKI,inactive
same,Potency,HeLa,inactive
same,Potency,Hek293T,inactive
CC[C@@H]([C@H](C)O)n1ncn(-c2ccc(N3CCN(c4ccc(OCC5CO[C@@](Cn6cncn6)(c6ccc(F)cc6F)C5)cc4)CC3)cc2)c1=O (stereo not given in full),max response,CRL-7250,-19.5%
same,max response,HaCat [1],-20.3%
same,max response,KB-3-1,-2.24%
same,max response,NIH3T3 [2],-23.9%
same,Potency,MCC-13,inactive
same,Potency,MCC-26,inactive
same,Potency,MKL-1,inactive
same,Potency,MKL-2,inactive
same,Potency,UISO,inactive
same,Potency,WaGa,inactive
CN(C)CCOc1ccc(C(=C(CCCl)c2ccccc2)c2ccccc2)cc1,max response,CRL-7250,-7.14%
same,max response,HaCat [1],-3.54%
same,max response,KB-3-1,7.38%
same,outcome,NIH3T3 [2],inactive
same,Potency,MCC-13,inactive
same,Potency,MKL-1,inactive
same,Potency,MKL-2,inactive
same,Potency,NIH3T3 [3],inactive
same,Potency,UISO,inactive
same,Potency,WaGa,inactive
CC(C)c1onc(-c2c(Cl)cccc2Cl)c1COc1ccc(C=Cc2cccc(C(=O)O)c2)c(Cl)c1,max response,CRL-7250,-1.7%
same,max response,HaCat [1],-7.35%
same,max response,KB-3-1,6.78%
same,max response,NIH3T3 [2],4.7%
same,Potency,MCC-13,inactive
same,Potency,MCC-26,inactive
same,Potency,MKL-1,inactive
same,Potency,MKL-2,inactive
same,Potency,UISO,inactive
same,Potency,WaGa,inactive
Fc1ccc(CNc2ncnc3ccc(F)cc23)cc1,Potency,CRL-7250,4.69 µM (active) and 4.61 µM (active)
same,max response,HaCat [1],-29%
same,max response,NIH3T3 [2],-22.4%
same,Potency,MCC-13,inactive
same,Potency,MCC-26,inactive
same,Potency,MKL-2,inactive
same,Potency,CAOV3,inactive
same,Potency,CASKI,inactive
same,Potency,Es-2,inactive
same,Potency,HeLa,inactive
CC(O)=C(C#N)C(=O)Nc1ccc(C(F)(F)F)cc1,max response,CRL-7250,-8.07%
same,max response,HaCat [1],-27.6%
same,Potency,MCC-13,inactive
same,Potency,MCC-26,inactive
c1ccc(-c2oc3ncnc(NC[C@@H]4CCCO4)c3c2-c2ccccc2)cc1,max response,CRL-7250,-6.45%
same,max response,HaCat [1],-3.81%
same,Potency,NIH3T3 [2],14.6 µM (active)
same,Potency,MCC-13,inactive
same,Potency,MKL-1,inactive
same,Potency,MKL-2,inactive
same,Potency,UISO,inactive
same,Potency,WaGa,inactive
same,Potency,C33A,inactive
same,Potency,CAOV3,inactive
same,Potency,CASKI,inactive
same,Potency,Es-2,inactive
same,Potency,HeLa,inactive
same,Potency,Hek293T,inactive
Cc1cc(CS(=O)(=O)c2ccccc2)cc(OCc2ccc(CN3CCC[C@H]3CO)cc2)c1,Potency,CRL-7250,1.32 µM (active)
same,Potency,HaCat [1],1.48 µM (active)
same,Potency,KB-3-1,3.72 µM (active)
same,Potency,NIH3T3 [2],2.96 µM (active)
same,Potency,MCC-13,inactive
same,Potency,MCC-26,inactive
same,Potency,MKL-1,inactive
same,Potency,MKL-2,inactive
same,Potency,UISO,inactive
same,Potency,WaGa,inactive
COc1ccc2ccc(=O)oc2c1CC=C(C)C,max response,CRL-7250,-22%
same,max response,HaCat [1],-6.16%
same,outcome,KB-3-1,inactive
same,max response,NIH3T3 [2],-31.4%
same,Potency,MCC-13,inactive
same,Potency,MCC-26,inactive
same,Potency,MKL-1,10.5 µM (active)
same,Potency,MKL-2,11.8 µM (active)
same,Potency,UISO,inactive
same,Potency,WaGa,5.26 µM (active)
O=C(Nc1cccc2c(=O)cc(-c3nn[nH]n3)oc12)c1ccc(OCCCCc2ccccc2)cc1,Potency,HEK293,18.7 µM (active)
same,outcome,HaCat [1],inactive
same,max response,KB-3-1,-16.8%
same,max response,NIH3T3 [2],-4.19%
same,outcome,HACAT [4],inactive
same,Potency,MCC-13,inactive
same,Potency,MCC-26,inactive
same,Potency,MKL-1,inactive
same,Potency,WaGa,inactive
same,Potency,C33A,inactive
same,Potency,CAOV3,inactive
same,Potency,CASKI,inactive
same,Potency,HeLa,inactive
same,Potency,Hek293T,inactive
CC1=C[C@@H]2[C@@H]([C@@H](O)C[C@@]3(C)[C@H]2C[C@@H](C)[C@]3(O)C(=O)CO)[C@@]2(C)Cc3cnn(-c4ccccc4)c3C=C12,Potency,HEK293,10.3 µM (active)
same,Potency,HaCat [1],20.6 µM (active)
same,Potency,NIH3T3 [2],14.6 µM (active)
same,Potency,MCC-13,inactive
same,Potency,MCC-26,inactive
same,Potency,MKL-1,inactive
same,Potency,MKL-2,inactive
same,Potency,UISO,inactive
same,Potency,WaGa,inactive
same,Potency,CASKI,inactive
CNc1nc(-c2ccc3c(N)n[nH]c3c2)cc(N2C[C@@H](C(=O)NC3CCCCC3)CC[C@@H]2C)n1,Potency,HEK293,7.43 µM (active)
same,max response,HaCat [1],-5.08%
same,Potency,MCC-13,inactive
same,Potency,MCC-26,inactive
same,Potency,MKL-1,inactive
same,Potency,UISO,inactive
same,Potency,WaGa,inactive
OCCn1cc(-c2ccc3c(c2)CCC3=NO)c(-c2ccncc2)n1,max response,HEK293,2.25%
same,max response,HaCat [1],1.64%
same,max response,KB-3-1,-5.13%
same,max response,NIH3T3 [2],-8.29%
same,Potency,MCC-13,inactive
same,Potency,MCC-26,inactive
same,Potency,MKL-1,inactive
same,Potency,MKL-2,inactive
same,Potency,UISO,inactive
same,Potency,WaGa,inactive
CCC[C@H](Nc1nc(-c2ccc(NC(=O)NCC)c(OC)c2)ncc1C)c1cccnc1,max response,HEK293,-101%
same,Potency,KB-3-1,0.0047 µM (active)
same,max response,NIH3T3 [2],-76.8%
same,Potency,MCC-13,0.0469 µM (active)
same,Potency,MKL-2,0.0187 µM (active)
CCCC1OC2C[C@@H]3[C@H]4CCC5=CC(=O)C=C[C@]5(C)[C@H]4C(O)C[C@]3(C)[C@]2(C(=O)CO)O1 (stereo not given in full),max response,CRL-7250,-14.4%
same,max response,KB-3-1,-2.26%
same,max response,NIH3T3 [2],-21.2%
same,Potency,MCC-13,inactive
same,Potency,MCC-26,inactive
same,Potency,MKL-1,inactive
same,Potency,UISO,inactive
same,Potency,WaGa,inactive
